# According to PubChem BioAssay (Tox21):
# Records with an inconclusive call do not appear. Where a call stands in place of a potency, no number is given. Some structures have more than one record in an assay (separate samples or runs), and their calls can disagree. Calls of active or inactive are those of the source. The call rests on the fitted dose curve.
# Assay: qHTS assay to identify small molecule agonists of H2AX - cell viability counter screen (AID 1224847); further: nearly all actives have a fitted effect of over 30% in size; on activity change, negative = cytotoxicity: top concentration of the series differs between compounds
# Conditions: CHO-K1 viability, CellTiter-Glo luminescence, 3 h; series mostly up to 154 µM; activity change, negative = cytotoxicity: at the top concentration
# Excerpt: National Center for Advancing Translational Sciences [NCATS]
# NIH Chemical Genomics Center [NCGC]
# U.S. Environmental Protection Agency [EPA]
# National Institutes of Environmental Health Sciences [NIEHS]
# National Toxicology Program [NTP]
# U.S. Food and Drug Administration [FDA]
# HTRF phospho-H2AX (Ser139) assay (Cisbio Bioassays, US) enables the quantitative detection of the histone variant H2AX when phosphorylated on serine 139. When double-stranded DNA breaks, either by ionizing radiation or endogenous physiological processes, H2AX becomes phosphorylated at Ser139. This phospho-Ser139 serves as a sensitive biomarker for the detection of such breaks, localizing the site of DNA repair. So, HTRF phospho-H2AX Ser139 is a pertinent assay to study genome stability, the cell cycle, DNA repair, and it serves as a biomarker for cancer, and to understand aging. Wild type CHO-K1 cells were used to identify the inducers of Phospho-H2AX Ser 139 from the Tox21 compound collections. Also cytotoxicity of the Tox21 10K compound library against the CHO-K1 cell line was tested by measuring the cell viability using CellTiter-Glo assay (Promega, Madison, WI).
# Tox21 Assay Protocol Summary:
# The CHO-K1 cells suspended in culture medium containing 10% FBS were dispensed at 1000 cells/ 3 ul/well in 1536-well white wall/solid bottom plates (Greiner Bio-One North America, NC) using a Multidrop Combi (Thermo Fisher Scientific Inc., Waltham, MA). After the assay plates were incubated at 37C overnight, 23 nl of compounds at 15 concentrations (from 5-48 columns) or positive control (from 1 to 4 columns) were transferred to the assay plates using a Pintool station (Wako, San Diego, CA) into each well resulting in a final DMSO concentration of 0.76%. After 3hr incubation at 37C, 3 uL/well CellTiter-Glo luminescent cell viability reagent (Promega Corporation, Madison, WI) was added using a Flying Reagent Dispenser (FRD) (Aurora Discovery, CA). After incubation at room temperature for 30 min, the luminescence intensity was read using a ViewLux plate reader (PerkinElmer, Waltham, MA).
# Potency means the concentration at half of the fitted maximal effect.
Compound,Potency,"activity change, negative = cytotoxicity"
O=C(O)C(F)(F)C(F)(F)C(F)(F)C(F)(F)C(F)(F)C(F)(F)C(F)(F)F,inactive,
CCCCCCCCCCCOC(=O)c1ccccc1C(=O)OCCCCCCCCCCC,inactive,
C=CCN(CC=C)C(=O)C(Cl)Cl,inactive,
C1=Cc2cccc3cccc1c23,inactive,
O=c1oc2ccccc2c(O)c1C(CC(O)c1ccc(-c2ccc(Br)cc2)cc1)c1ccccc1 (stereo not given),,-0.914% [at 70.9 µM] (inactive)
COP(=O)(OC)OC,inactive,
N#CCCCl,inactive,
Oc1cc(Cl)c(Cl)cc1Cl,100 µM (active) and inactive,
C[C@]12CCC(=O)C(O)=C1CC[C@@H]1[C@@H]2CC[C@]2(C)C(=O)CC[C@@H]12,,-0.0683% [at 70.9 µM] (inactive)
Oc1c(Cl)c(Cl)c(Cl)c(Cl)c1Cl,88 µM (active),
CCCCN(CCCC)N=O,inactive,
O=P(Oc1ccccc1)(Oc1ccccc1)Oc1ccccc1,89.3 µM (active) and inactive,
S=C1NCCN1,inactive,
CCN(N=O)C(N)=O,inactive,
COP(=S)(OC)Oc1ccc([N+](=O)[O-])cc1,inactive,
COP(=S)(OC)Oc1cc(Cl)c(Cl)cc1Cl,,-1.06% [at 70.9 µM] (inactive)
CCCCNC(=O)n1c(NC(=O)OC)nc2ccccc21,inactive,
N#CC(Br)Br,inactive,
c1cc(OCC2CO2)ccc1Cc1ccc(OCC2CO2)cc1 (stereo not given),inactive,
CCC(CC)Nc1c([N+](=O)[O-])cc(C)c(C)c1[N+](=O)[O-],inactive,

Compound,Potency,"activity change, negative = cytotoxicity"
CC(C)C(=O)OCC(C)(C)C(OC(=O)C(C)C)C(C)C (stereo not given),inactive,
c1nc[nH]n1,inactive,
CCCCCCCCC(=O)NCc1ccc(O)c(OC)c1,,1.43% [at 70.9 µM] (inactive)
NNC(=S)NN,inactive,
CC(C)N(C(=O)SCC(Cl)=C(Cl)Cl)C(C)C,,-9.43% (inactive)
CCC(C)(c1ccc(O)cc1)c1ccc(O)cc1,,-0.212% (inactive)
CC(C)Oc1cc(-n2nc(C(C)(C)C)oc2=O)c(Cl)cc1Cl,,-6.62% (inactive)
O=C(NC(=O)c1c(F)cccc1F)Nc1ccc(Cl)cc1,inactive,
CCCCC(CC)COC(=O)Cl (stereo not given),inactive,
Nc1c(Cl)cc([N+](=O)[O-])cc1Cl,,-1.98% (inactive)
Oc1cc(Cl)ccc1Cl,inactive,
O=C(O)CC[N+](=O)[O-],inactive,
CNC(=O)N(C)c1nnc(C(C)(C)C)s1,inactive,
Clc1nc(Cl)nc(Cl)n1,inactive,
CCCCCCCCOC(=O)c1ccccc1C(=O)OCCCCCCCC,inactive,
NNC(N)=S,inactive,
C=C(C)C(=O)OCC1CO1 (stereo not given),inactive,
CCOCN(C(=O)CCl)c1c(C)cccc1CC,inactive,
NC(=S)Nc1ccccc1,,0.555% (inactive)
CC(C)c1ccc(CO)cc1,inactive,
